Compound activity: PubChem BioAssay, National Center for Advancing Translational Sciences (NCATS)
SARS PLP yeast: blocks SARS-CoV papain-like protease in a yeast assay; S. cerevisiae expressing SARS-CoV PLpro, growth rescue; Potency, µM (highest dose often 32.9 µM), for inactives: at the highest dose activity, positive = growth rescue, actives largely listed as activators; 0.19% of 330,000 active; AID 485353; calls by dose curve; also: potency is read from the fitted curve at half-maximal effect; 0% is about no effect; nearly all actives have a fitted effect of over 55% in size
Sm TGR block: blocks Schistosoma mansoni thioredoxin glutathione reductase; Q962Y6; purified TGR, DTNB reduction, TNB absorbance 405 nm; Potency, µM (titrated, usually from 114 µM), for inactives: at the top dose activity change, negative = inhibition, actives largely listed as inhibitors; 3% of 360,000 active; also: potency is read from the fitted curve at half-maximal effect; % is scaled to controls: 0 for no effect and ±100 for the full control effect; nearly all actives have a fitted effect of over 60% in size
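First, TGR (20 nM dispensed) and NADPH were mixed with compound. Second, a 15 min room-temperature incubation followed. Third, further NADPH and then DTNB were added to start the reaction. Finally, TNB absorbance was monitored kinetically.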
Pf growth 48h: P. falciparum growth inhibition at 48 hours (one generation). P. falciparum luciferase growth in erythrocytes, 48 h. Potency, µM (top dose mostly 28.7 µM), without a hit: at the highest dose activity change, negative = inhibition, usual class: inhibitors. 5.9% of 310,000 active; also: potency is read from the fitted curve at half-maximal effect; % is scaled to controls: 0 for no effect and ±100 for the full control effect
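First compound was added to culture medium, then infected red cells at 0.1% parasitemia and 2% hematocrit (final). After incubation at 37 C under 5% CO2, luciferase detection reagent was dispensed and light output recorded.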
HCMV antiviral: inhibitors of human cytomegalovirus; HFF cells, HCMV-luciferase reporter, 72 h; stronger effect = lower value; activity change, negative = inhibition, % at 57.5 µM; 4.5% of 410,000 active; in the data active = activity change below about -60%; inconclusive = no clear call, values can overlap the other calls; inactive = above about -39%; also: % is scaled to controls: 0 for no effect and ±100 for the full control effect
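Inhibition of viral replication was scored as loss of reporter luminescence in HFFs infected with HCMV-luciferase (MOI 1 PFU/cell) for 72 h; compounds tested at 2 doses, normalized to buffer and Salinomycin controls.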
Pf growth 96h: P. falciparum growth inhibition at 96 hour, primary screen for plastid delayed-death inhibitors | P. falciparum luciferase reporter growth, 96 h | Potency, µM (top dose mostly 28.7 µM), for the others: at the top dose activity change, negative = inhibition, actives largely listed as inhibitors | 6.9% of 320,000 active; also: potency is read from the fitted curve at half-maximal effect; % is scaled to controls: 0 for no effect and ±100 for the full control effect
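P. falciparum expressing integrated firefly luciferase, in erythrocytes at 2% hematocrit, 0.05% parasitemia, incubated with compounds 96 h at 37 C, 5% CO2. Growth inhibition read as loss of luminescence; two-generation exposure targets delayed-death apicoplast inhibitors.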
HCV inh: blocks hepatitis C virus | Huh7.5.1 HCVcc-Cre infection, luciferase reporter, 44 h | 3.4% of 340,000 active | Potency, µM (series often up to 41.8 µM), without a hit: at the highest dose activity change, negative = inhibition, hits mostly inhibitors | AID 651820; also: potency is read from the fitted curve at half-maximal effect; % is scaled to controls: 0 for no effect and ±100 for the full control effect
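Cells seeded at 1,000/well and cultured 4 h, then compounds added followed by HCVcc-Cre virus (~0.5 moi). After 44 h further culture, luciferase substrate was added, plates held 15 min at room temperature, and luminescence read for 15 sec.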
Active calls of the source: *; ? = inconclusive; · = not tested or not shown; [ ] = remark or other dose. In the library only some 15% were active in any assay of this set; here they are far more common. Unless noted, calls follow the shape of the dose curve; as a rule, active = well fitted curve in the direction sought with a large enough effect; inconclusive = small, poorly fitted or top-dose-only effect, or another doubt; inactive = no such curve, though single readings can be large; an effect the other way counts as inactive or inconclusive.

SMILES	SARS PLP yeast	Sm TGR block	Pf growth 48h	HCMV antiviral	Pf growth 96h	HCV inh
NC(=O)C1CCCN(C(=O)c2ccc3c(c2)NC(=O)CS3)C1 (centres undefined)	2%	5%	?	-8	?	21%
Cc1ccc(S(=O)(=O)/C(=C/Cl)NC(=O)c2ccccc2)cc1	-3%	40µM*	-15%	-66*	?	?
Cc1ccc(S(=O)(=O)Oc2ccccc2C=C2C(=O)N(C)C(=O)N(C)C2=O)cc1	-10%	?	-13%	33	12µM*	0%
CCCCc1cc(=O)oc2cc(OCC(=O)N3CCC(C(=O)O)(c4ccccc4)CC3)ccc12	7%	-2%	?	-12	?	-16%
CCCOc1ccc(N2C(=O)CC(N(CCc3ccccc3)C(=O)c3ccccc3)C2=O)cc1 (centres undefined)	0%	·	1%	71	25%	-4%
O=C(CSc1n[nH]c(-c2ccccc2)n1)NCCc1ccccc1	·	-5%	·	-1	·	·
CSCCC(=O)N(C)CC1CCN(CCc2cccc(C(F)(F)F)c2)CC1	0%	-20%	8%	62	4.1µM*	-21%
O=C(Cn1ccc2cc(S(=O)(=O)N3CCCCCC3)ccc21)NCCc1ccccc1Cl	·	1%	·	4	·	·
Clc1ccc(OCCCCCN2CCCC2)c(Br)c1	-14%	1%	-58%	?	?	10µM*
COc1ccc(C(=O)N/N=C\C(C)=C\c2ccccc2)cc1OC	·	·	·	7	·	?
O=C(NCC1CCCO1)c1ccc2c(=O)n(CC3CCCO3)c(=S)[nH]c2c1 (centres undefined)	-4%	-8%	9%	10	?	-22%
OC(CNCc1cccs1)c1ccccc1 (centres undefined)	1%	8%	13µM*	·	?	7%
O=S(=O)(NCCc1ccc(Cl)cc1)c1cccc2cccnc12	-2%	-3%	-6%	2	9.3µM*	4%
COc1ccccc1N1CCN(C(=O)c2[nH]c(C(F)(F)F)nc2-c2ccccc2)CC1	·	·	·	-64*	·	·
Cc1nc(C)c(CCNS(=O)(=O)c2ccc(C)c(C)c2)s1	·	6%	·	-12	·	·
CCOC(=O)N1CCN(C(=O)CSc2ccc(-c3cccc(OC)c3)nn2)CC1	-2%	0%	-30%	78	-29%	-19%
COc1ccc(-c2cn[nH]c2-c2ccc(O)cc2O)cc1	2%	15%	?	-88*	?	-10%
O=C(NC1CCCc2ccccc21)c1cccc(F)c1 (centres undefined)	·	·	·	20	·	4%
Cc1ccc(N2C(=O)NC(=O)/C(=C\C=C\c3ccco3)C2=O)cc1	-4%	11µM*	9%	-100*	33%	?
c1ccc(-c2csc3ncnc(NCCCN4CCOCC4)c23)cc1	?	-4%	-24%	?	52%	?
COc1cccc(C2=NOC(C(=O)Nc3cccnc3)C2)c1 (centres undefined)	1%	-26%	16%	-24	31%	-16%
COc1ccc(CNC(=O)c2cccc(S(=O)(=O)N3CCN(c4ccc(F)cc4)CC3)c2)cc1	5%	2%	?	?	?	7.1µM*
O=C(NC1CC1)c1[nH]c(C(F)(F)F)nc1-c1ccccc1	·	·	·	-11	·	·
Cc1ccc(S(=O)(=O)CCc2nnc(NC(=O)CCl)s2)cc1C	0%	5µM*	?	-78*	-64%	?
COc1ccc(C(=O)CC(C(=O)O)c2ccc(OC)c(OC)c2)cc1OC (centres undefined)	·	·	·	24	·	·
SMILES	SARS PLP yeast	Sm TGR block	Pf growth 48h	HCMV antiviral	Pf growth 96h	HCV inh
COc1cccc2c1Oc1ncccc1N(C(=O)CCC(=O)NCCC(C)C)C2	·	8%	·	9	·	·
CN1/C(=C\C(=O)C[n+]2ccc3ccccc3c2)C(C)(C)c2ccccc21	0%	-18%	?	-97*	1µM*	?
CCN(CC)c1ccc2nc3ccc(N)cc3[n+](-c3ccccc3)c2c1	-16%	-31%	0.29µM*	·	?	5µM*
CCCCc1cc(=O)oc2c(CN(C)C)c(O)ccc12	-1%	10%	?	48	-22%	6%
CCOC(=O)COc1ccc2ccccc2c1/C=C/[N+](=O)[O-]	-51%	?	?	-99*	-19%	?
Oc1cccc2c(NC(=S)Nc3ccc(OC(F)F)cc3)cccc12	-10%	-11%	2%	-99*	?	-15%
Cc1ccc(N2C(=O)[C@@H]3C(C(=O)CCN4C(=O)c5ccccc5C4=O)=NN[C@@H]3C2=O)cc1	-9%	-21%	13%	-8	34%	8%
CCOC(=O)c1ccc(NC(=O)c2cn(-c3ccccc3)nc2-c2ccc(C)cc2)cc1	·	-4%	·	20	·	·
CCOC(=O)c1cnn(-c2ccccc2)c1-n1cccc1C(=O)C(=O)Nc1ccccc1C(F)(F)F	-9%	2%	13µM*	-23	15µM*	?
O=C(Nc1ccccc1N1CCCCC1)C1CCN(S(=O)(=O)c2ccccc2C(F)(F)F)CC1	·	2%	9.3µM*	-61*	?	?
CCOC(=O)C1CCCN(C(=O)c2cccc(Cl)c2)CC1 (centres undefined)	·	·	·	2	·	·
COCc1c(C(=O)OCC(=O)N2c3ccccc3CC2C)oc2ccccc12 (centres undefined)	2%	-22%	10%	13	34%	12%
O=C(NCc1ccc(Cl)cc1)C(=O)NCC(c1ccc2c(c1)OCO2)N1CCOCC1 (centres undefined)	·	6%	·	72	·	·
CCN(CC)S(=O)(=O)c1cc(C(=O)Nc2cc(C)on2)c(Cl)cc1Cl	1%	-2%	-20%	29	?	?
O=C(COc1ccc(Br)cc1CO)Nc1ccc(S(=O)(=O)N2CCCCC2)cc1	0%[6.58 µM]	-4%	9.3µM*	-37	6.6µM*	?
CN(C)CCN(C)C1CN(Cc2ccc([N+](=O)[O-])cc2)S(=O)(=O)C1 (centres undefined)	·	·	·	-22	·	·
CC(C)CCN=Cc1c(O)n(-c2ccccc2)c(=O)c2ccccc12	4%	-1%	·	-32	?	0%
Cc1ccc(S(=O)(=O)Nc2ccc3c4c(cccc24)CC3)c(C)c1	·	·	·	-70*	·	-15%
OCCN1CCN(c2ncnc3c2ncn3[C@H]2CN(Cc3cccc(C(F)(F)F)c3)C[C@@H](CO)O2)CC1	·	·	·	-62*	·	·
CCOc1ccc(S(=O)(=O)Nc2cccc(C(=O)N3CCN(c4ccccn4)CC3)c2)cc1	·	·	·	-62*	·	·
